# Whole data set: some 33,000 sequences, median “E-score (-0.5 to 0.5)” near -0.013, cut for the highest 2% near 0.3. The entries come from a sample that favours the highest values as a whole.
# Target: T1, Msn1 (UniProt P22148)
# T1 sequence: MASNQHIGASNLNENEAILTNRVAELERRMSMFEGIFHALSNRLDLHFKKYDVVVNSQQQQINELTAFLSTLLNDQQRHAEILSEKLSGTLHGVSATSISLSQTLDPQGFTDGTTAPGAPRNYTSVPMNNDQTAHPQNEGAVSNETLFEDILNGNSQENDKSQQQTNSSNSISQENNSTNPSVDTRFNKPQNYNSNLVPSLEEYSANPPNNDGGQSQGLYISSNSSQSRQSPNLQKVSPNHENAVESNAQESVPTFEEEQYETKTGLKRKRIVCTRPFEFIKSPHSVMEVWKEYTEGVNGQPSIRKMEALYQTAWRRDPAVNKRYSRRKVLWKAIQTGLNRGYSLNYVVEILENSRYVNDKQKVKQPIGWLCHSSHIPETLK
# Test: PBM E-score (8-mer binding enrichment) (E-score (-0.5 to 0.5)); higher = stronger / more preferred TF binding
# Conditions: protein concentration: 200 nM; construct: GST-full length
# Protocol: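 Universal 'all 10-mer' protein binding microarrays (Agilent AMADID 015681) probed with GST-tagged S. cerevisiae TFs (full-length or DBD) made by in vitro transcription/translation (PURExpress), about 100-200 nM. Bound TF was detected with fluorescent anti-GST. Each ungapped 8-mer (which stands for itself and its reverse complement) is scored by the PBM enrichment score (E-score), a modified Wilcoxon-Mann-Whitney statistic from -0.5 to +0.5, computed with the Universal PBM Analysis Suite. Scale: above 0.35 generally sequence-specific binding.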
row,Sequence,PBM E-score
1,AGACAGAC,0.279
2,CGACATGC,0.218
3,GATGTCCC,0.462
4,AGAATGTG,-0.172
5,AGTCGAGA,0.0774
6,GGTGTCAC,-0.0252
7,AACATAGC,0.13
8,GGGTCCCA,-0.216
9,CAATTGTG,-0.00904
10,AACGGATA,0.18
11,CAGGTTGG,-0.102
12,AGAGACAA,0.375
13,CTCTTGCC,-0.0644
14,ATCGAAAT,-0.151
15,CGGATGTA,0.0259
16,GGCGGCCA,-0.161
17,AGAGACAC,0.177
18,ATCACGAC,0.117
19,AAAAGTCA,0.194
20,AAGGACAG,0.296
21,CACATTGC,0.115
22,ACGGGCGG,-0.141
23,ACGCTAAT,-0.223
24,CAACCATC,-0.177
25,AAAAGTAC,0.366

row,Sequence,PBM E-score
1,AGAAAACT,0.116
2,GCGCGATA,0.119
3,ACAAGAGG,-0.011
4,GACATGTA,0.424
5,CTCGCCCC,-0.302
6,GGACATCA,0.396
7,TCGGGAGA,0.014
8,AGTATGTG,0.0347
9,GAAGGGCC,-0.143
10,GACACATA,0.361
11,CAACCATG,0.0589
12,AAAGACAC,0.213
13,ATCTTGCG,-0.0566
14,AATGTCGA,0.299
15,ACACTAAC,0.119
16,AAGTCGGA,0.158
17,ACTAACGC,-0.108
18,CGAGCTAG,-0.0663
19,CGACAATC,0.113
20,ACTGTCGC,-0.134
21,GACAAGCC,0.318
22,AAGCTCCA,-0.219
23,GACTCCTC,-0.149
24,GTTAAGAA,-0.0961
25,AGGGGACG,-0.0829

row,Sequence,PBM E-score
1,CCAGCAAA,0.06
2,CCGACTGC,-0.00611
3,ATGAGACG,-0.109
4,AATAACTC,0.00363
5,ACCCCACA,-0.0822
6,GAATTGGC,-0.278
7,AGATTGTG,-0.0281
8,AGCTCTAC,-0.104
9,ACATTTCC,0.329
10,ACAAAAGA,0.27
11,CGGACCGA,0.165
12,CTGTGTCA,0.02
13,AAGTACAG,0.0535
14,ATTCCTCG,0.0159
15,ACAAGACA,0.34
16,AAACTGCT,-0.222
17,CTGAACTC,-0.0622
18,ATTTGCCC,0.0584
19,CCACCACA,-0.214
20,CTCCGGGA,-0.0499
21,CTCGTCCC,0.228
22,CAGGACCA,-0.0434
23,AACAAAGA,0.139
24,CATAGACA,0.35
25,AGTCCACG,-0.059

row,Sequence,PBM E-score
1,CTGGGGCC,-0.384
2,ATTAGACA,0.295
3,GAGTGTCC,0.232
4,GCGGACAA,0.44
5,CAAAGTGC,0.0233
6,TTGGAAAA,0.0431
7,TATGACCA,0.0481
8,AAGACAAG,0.343
9,ATTTGGAC,0.366
10,ATGGACAC,0.437
11,ATCACGGA,0.136
12,ATCCGAAA,0.057
13,AAGGACGA,0.0414
14,CGTGTGTC,0.0945
15,GTACGACA,0.345
16,TGTCTAAA,0.38
17,GTCTCAGA,0.0346
18,CAATAAGC,0.00863
19,GAAGGTGA,-0.0331
20,CTCTTGTA,0.035
21,GGAGGACC,-0.25
22,GTGTCGTA,0.228
23,CGCGTGTC,0.344
24,TGTCATAA,0.397
25,GCACCTTA,0.00327

row,Sequence,PBM E-score
1,AAATGTGT,0.292
2,CACACCCC,-0.293
3,AGATCTGC,0.0313
4,AATGGGAC,0.0849
5,AATGTCGG,0.33
6,CCCTTCAA,-0.185
7,GGATTTCA,0.0863
8,GACAGACA,0.414
9,ACGCAAGC,-0.0684
10,GCGGTCCC,-0.188
11,ATTGTCTG,0.34
12,TATGTCAA,0.31
13,ACTCCTCG,-0.00289
14,ATGACACA,0.287
15,CTGTCCCA,0.281
16,TAAAGTGA,0.0769
17,CTACGAAC,0.0953
18,AGCGTGTC,0.0384
19,AATGTTTC,0.105
20,ATATATTG,-0.172
21,ATTAAAAG,0.156
22,GACACGCC,0.324
23,AATGTACT,0.364
24,CTTGGCCA,-0.0402
25,CTTTGTTA,0.215

row,Sequence,PBM E-score
1,GAAGACCA,-0.102
2,ATAAGTCG,0.0746
3,ACGCTGGG,-0.406
4,CAGATGTC,0.347
5,CGACAAGC,-0.0394
6,CGTCTAAA,-0.0424
7,CGCCTGGA,-0.0478
8,AGGGACAG,0.107
9,CACAAGGA,0.0619
10,CTGTGACC,-0.115
11,ACTCCCTG,-0.28
12,CGTACAAC,0.093
13,TATGACAA,0.408
14,TGAGGAAA,0.0866
15,ATTCGGAC,0.339
16,GCATTTAC,0.0372
17,GACTCATC,-0.0489
18,CAGAAGTA,0.104
19,CACGCTAG,-0.0343
20,CAGTTGTC,0.32
21,CATGTCAC,0.291
22,ACTGAAGC,-0.0558
23,ACTGTCGG,-0.0418
24,CTGTCACC,-0.0649
25,ACATTGTG,0.207

row,Sequence,PBM E-score
1,CTTGGAGA,-0.00816
2,CTTTATGA,0.0103
3,GATTTGGC,-0.221
4,AACGCTAC,-0.137
5,AGACACAA,0.332
6,CGCGGACG,0.181
7,GTGAGAAA,0.124
8,CCGAACAG,0.0877
9,ACAAAAGC,0.364
10,CTTTTGTA,0.3
11,GTATGTTA,0.0222
12,CCGCTAAG,0.0391
13,GAGGGAGA,-0.218
14,ACATTTCT,0.204
15,CTATGACA,0.375
16,GCATATGC,-0.0698
17,GTGGAAAC,0.164
18,ATCACCAA,-0.0626
19,ACAATGTG,0.0288
20,GCATGGAC,0.268
21,ACTGAGCT,-0.0939
22,ATAGACAC,0.245
23,GAGACATA,0.448
24,CCCATGTA,0.0749
25,ACCGGACG,-0.0239

# Reference: the supplement of paper PMC3334620
